From PubChem BioAssay (NCI)
The panel holds about 79,000 compounds, 15% with a hit somewhere; the sample as a whole holds those more often. A number with no mark means an inactive call. Calls of active or inactive are those of the source. No stated cut-off is given here; in the data, active means growth inhibition above about 70%; inactive means the rest.

experiment: NCI Yeast Anticancer Drug Screen. Data for the mec2-1 strain (AID 157); conditions: S. cerevisiae mec2-1 strain, at 100.0 µM, hits give high values
Method in brief: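 mec2-1 yeast strain, carrying an alteration in DNA damage repair or cell cycle control, was exposed to compounds; growth inhibition was measured relative to vehicle-treated controls.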

Row | Compound | growth inhibition
1 | CCOP(=O)(OCC)C(Cc1ccccc1)N=C(c1ccccc1)c1ccccc1 (stereo not drawn) | 98% (active)
2 | CCc1ncnc2cc(OCC3CO3)c(OC)cc12 (stereo not drawn) | 91% (active)
3 | CCOC(=O)[C@H]1Nc2ccccc2C2c3ccccc3CC21 (stereo partly drawn) | 65%
4 | O=CNc1ccc2c(c1)C(=O)c1ccccc1-2 | 95% (active)
5 | CCOc1ccc2c(c1)c(CC(=O)O)cn2C | 48%
6 | OC1CSCCCSCCSCCCSC1 | -29%
7 | N#Cc1c(N)[nH]c2ccc(Sc3ccccc3)cc12 | 97% (active)
8 | Cc1ccc(-c2ccc(Nc3c4ccccc4nc4ccccc34)cc2)cn1 | 84% (active)
9 | c1ccc2c(c1)NC(NC1Nc3ccccc3N1)N2 | 20%
10 | OC(COc1cccc2ccccc12)CN1CCOCC1 (stereo not drawn) | 39%
11 | CCC/C(Cl)=N\OC(=O)Nc1ccc(Br)cc1 | 99% (active)
12 | COc1ccc(/C=C2\SC(=S)N(/C=C/c3nc4ccccc4[nH]c3=O)C2=O)cc1OC | 91% (active)
13 | O=C(NNc1ccnc2cc(Cl)ccc12)/C(=C\c1ccccc1Cl)NC(=O)c1ccccc1 | 14%
14 | CSC1=NNC(SC)=NN1 | 99% (active)
15 | Cc1c(C2=C(Br)C(=O)N(C)C2=O)c(=O)n(C)c(=O)n1C | 94% (active)
16 | NCCNc1ccc(NCCN)c2c1C(=O)c1c(O)ccc(O)c1C2=O | 68%
17 | Cn1c(=O)c(-c2ccccc2)c(N=[N+]=[N-])c2ccccc21 | 93% (active)
18 | CCCCCCCCCCCCCCCCCCOCC(O)COP(=O)(O)OCC1OC(n2cc(F)c(=O)[nH]c2=O)CC1O (stereo not drawn) | 96% (active)
19 | CCS(=O)(=O)c1ccc(/C=C/C=N/NC(=S)NCC(C)C)cc1 | 4%
20 | CCC(=O)Oc1c(Cl)cc(Cl)c2ccccc12 | 32%

Row | Compound | growth inhibition
21 | COc1cc2c3c(cccc3c1)C(=O)N(CCN(C)C)C2=O | 9%
22 | CN(C)c1ccc(C(C#N)=C(C#N)C#N)cc1 | 18%
23 | O=C(CCCN1CCC2(CC1)CC(=O)N(N1CCCCCC1)C2=O)c1ccc(F)cc1 | 45%
24 | O=C1C2C(C(=O)N1c1ccc(OCc3ccccc3)cc1)C1c3ccccc3C2C2CCCCN21 (stereo not drawn) | 93% (active)
25 | CCN(CC)CCC(=O)c1ccc(Oc2ccc(F)cc2)cc1 | 95% (active)
26 | O=Nc1c(NO)ccc2nn(-c3ccccc3)nc12 | 97% (active)
27 | CC(=O)SCCC[Si](C)(C)CCCSC(C)=O | 35%
28 | O=C(O)C1CCCCC1c1c2ccc(=O)c(O)c-2oc2c(O)c(O)ccc12 (stereo not drawn) | 85% (active)
29 | Cc1ccc(NN(NC(=O)OC(C)C)C(=O)OC(C)C)cc1 | 15%
30 | O=C1c2ccccc2C(=O)c2cc(CBr)ccc21 | 71% (active)
31 | Cc1c(C(Cc2ccccc2N(C)C(=O)/C=C\C(=O)O)c2c[nH]c3ccccc23)c2ccccc2n1C (stereo not drawn) | 51%
32 | CC(C)/C(Cl)=N\OC(=O)Nc1ccc(F)cc1 | 95% (active)
33 | O=C1OC(=O)C2CCCC3CCCC1C32 (stereo not drawn) | 97% (active)
34 | CCOC(=O)C(NC(=O)c1ccccc1)(N1CCN(c2cc3c(cc2F)c(=O)c(C(=O)O)cn3C2CC2)CC1)C(F)(F)F (stereo not drawn) | 3%
35 | COc1ccc(NC(=S)N/N=C(\c2ccccc2)c2ccccn2)cc1 | 95% (active)
36 | C=CCC1=C(C)C(OC(=O)/C=C/c2ccccc2)CC1=O (stereo not drawn) | 7%
37 | NNc1c(F)c(F)cc(F)c1F | 35%
38 | COP(=O)(OC)/C(=C\C1=CN(C(c2ccccc2)(c2ccccc2)c2ccccc2)CN1)NC=O | 97% (active)
39 | COC(=O)c1cc(-c2ccc(C)cc2)[nH]c(=O)c1C#N | 10%

experiment: NCI Yeast Anticancer Drug Screen. Data for the rad14 strain (AID 159);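 further: 0% = growth of vehicle-treated control cultures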; conditions: S. cerevisiae rad14 strain growth inhibition; at 1.2 µM; hits give high values
Method in brief: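 A mutant yeast strain defective in DNA damage repair is treated with compound; inhibition of its growth is scored against untreated, vehicle-exposed cultures.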

Row | Compound | growth inhibition
40 | CCOP(=O)(OCC)C(Cc1ccccc1)N=C(c1ccccc1)c1ccccc1 (stereo not drawn) | 2%
41 | CCc1ncnc2cc(OCC3CO3)c(OC)cc12 (stereo not drawn) | 0%
42 | CCOC(=O)[C@H]1Nc2ccccc2C2c3ccccc3CC21 (stereo partly drawn) | -13%
43 | O=CNc1ccc2c(c1)C(=O)c1ccccc1-2 | 5%
44 | CCOc1ccc2c(c1)c(CC(=O)O)cn2C | 4%
45 | OC1CSCCCSCCSCCCSC1 | -35%
46 | N#Cc1c(N)[nH]c2ccc(Sc3ccccc3)cc12 | 1%
47 | Cc1ccc(-c2ccc(Nc3c4ccccc4nc4ccccc34)cc2)cn1 | -27%
48 | c1ccc2c(c1)NC(NC1Nc3ccccc3N1)N2 | -4%
49 | OC(COc1cccc2ccccc12)CN1CCOCC1 (stereo not drawn) | 41%
50 | CCC/C(Cl)=N\OC(=O)Nc1ccc(Br)cc1 | 32%
51 | COc1ccc(/C=C2\SC(=S)N(/C=C/c3nc4ccccc4[nH]c3=O)C2=O)cc1OC | 3%
52 | O=C(NNc1ccnc2cc(Cl)ccc12)/C(=C\c1ccccc1Cl)NC(=O)c1ccccc1 | -2%
53 | CSC1=NNC(SC)=NN1 | -16%
54 | Cc1c(C2=C(Br)C(=O)N(C)C2=O)c(=O)n(C)c(=O)n1C | 5%
55 | NCCNc1ccc(NCCN)c2c1C(=O)c1c(O)ccc(O)c1C2=O | -4%
56 | Cn1c(=O)c(-c2ccccc2)c(N=[N+]=[N-])c2ccccc21 | 12%
57 | CCCCCCCCCCCCCCCCCCOCC(O)COP(=O)(O)OCC1OC(n2cc(F)c(=O)[nH]c2=O)CC1O (stereo not drawn) | 27%
58 | CCS(=O)(=O)c1ccc(/C=C/C=N/NC(=S)NCC(C)C)cc1 | 4%
59 | CCC(=O)Oc1c(Cl)cc(Cl)c2ccccc12 | -7%

Row | Compound | growth inhibition
60 | COc1cc2c3c(cccc3c1)C(=O)N(CCN(C)C)C2=O | -33%
61 | CN(C)c1ccc(C(C#N)=C(C#N)C#N)cc1 | 3%
62 | O=C(CCCN1CCC2(CC1)CC(=O)N(N1CCCCCC1)C2=O)c1ccc(F)cc1 | 45%
63 | O=C1C2C(C(=O)N1c1ccc(OCc3ccccc3)cc1)C1c3ccccc3C2C2CCCCN21 (stereo not drawn) | -2%
64 | CCN(CC)CCC(=O)c1ccc(Oc2ccc(F)cc2)cc1 | 5%
65 | O=Nc1c(NO)ccc2nn(-c3ccccc3)nc12 | 7%
66 | CC(=O)SCCC[Si](C)(C)CCCSC(C)=O | -3%
67 | O=C(O)C1CCCCC1c1c2ccc(=O)c(O)c-2oc2c(O)c(O)ccc12 (stereo not drawn) | -17%
68 | Cc1ccc(NN(NC(=O)OC(C)C)C(=O)OC(C)C)cc1 | -2%
69 | O=C1c2ccccc2C(=O)c2cc(CBr)ccc21 | -2%
70 | Cc1c(C(Cc2ccccc2N(C)C(=O)/C=C\C(=O)O)c2c[nH]c3ccccc23)c2ccccc2n1C (stereo not drawn) | -3%
71 | CC(C)/C(Cl)=N\OC(=O)Nc1ccc(F)cc1 | 4%
72 | O=C1OC(=O)C2CCCC3CCCC1C32 (stereo not drawn) | 17%
73 | CCOC(=O)C(NC(=O)c1ccccc1)(N1CCN(c2cc3c(cc2F)c(=O)c(C(=O)O)cn3C2CC2)CC1)C(F)(F)F (stereo not drawn) | 0%
74 | COc1ccc(NC(=S)N/N=C(\c2ccccc2)c2ccccn2)cc1 | -4%
75 | C=CCC1=C(C)C(OC(=O)/C=C/c2ccccc2)CC1=O (stereo not drawn) | 1%
76 | NNc1c(F)c(F)cc(F)c1F | -25%
77 | COP(=O)(OC)/C(=C\C1=CN(C(c2ccccc2)(c2ccccc2)c2ccccc2)CN1)NC=O | 4%
78 | COC(=O)c1cc(-c2ccc(C)cc2)[nH]c(=O)c1C#N | 1%
